# Glioma ERSR ind: inducers of ER stress response in human glioma cells; U87-MG GRP78 promoter luciferase reporter, 16 h; Potency, µM, for the others: at the highest dose activation, hits mostly activators; hit rate 0.02% among 420,000; AID 602332; also: potency is read from the fitted curve at half-maximal effect; series mostly up to about 76 µM; % of control where 0% means no effect; nearly all actives have a fitted effect of over 35% in size
#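 Stably transfected U87-MG human glioma cells carrying a GRP78-based luminescent sensor were seeded at 1000 cells/well, pin-dosed with compounds and incubated 16 h. Luciferase reagent was then added, and end-point luminescence was read after 10 min at room temperature.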
# Nrf2 activator: Nrf2 pathway activation. AREc32 ARE-luciferase reporter (MCF7-derived line), luminescence, 24 h. Potency, µM (top dose mostly 46.1 µM), inactives show at the top dose activation, actives largely listed as activators. hit rate 0.31% among 410,000; also: potency is read from the fitted curve at half-maximal effect; % of control where 0% means no effect; nearly all actives have a fitted effect of over 65% in size
#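 Luminescent ARE reporter assay in AREc32_Fluc cells: overnight plating at 37 deg C, 24 hr compound incubation, Steady-Glo added, 30 min RT before reading.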
# DRD3 agonist: D3 dopamine receptor (human) agonism | P35462 | D3R DiscoveRx beta-arrestin cells, luminescence, 90 min | max activation, % | hit rate 0.58% among 410,000; in the data active = max activation above about 30%; also: 0% is about no effect
# Target sequence (P35462 whole entry, looked up): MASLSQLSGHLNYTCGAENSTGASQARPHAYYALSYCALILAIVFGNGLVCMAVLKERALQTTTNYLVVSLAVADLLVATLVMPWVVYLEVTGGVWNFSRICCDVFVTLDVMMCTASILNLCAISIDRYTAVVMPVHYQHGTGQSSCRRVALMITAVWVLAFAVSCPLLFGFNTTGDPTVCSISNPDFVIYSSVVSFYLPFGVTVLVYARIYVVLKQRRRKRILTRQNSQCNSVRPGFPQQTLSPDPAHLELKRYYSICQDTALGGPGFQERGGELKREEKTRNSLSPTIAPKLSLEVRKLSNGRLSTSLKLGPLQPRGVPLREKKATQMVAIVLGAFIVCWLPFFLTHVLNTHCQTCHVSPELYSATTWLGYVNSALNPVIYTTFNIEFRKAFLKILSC
#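 Agonist-mode cell screen: cells plated at 1500/well and incubated overnight at 37 °C, then exposed to library compounds for 90 min at 37 °C. Detection reagent was added for 30–60 min at room temperature, and luminescence was read.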
# D3 antag: blocks the human D3 dopamine receptor; P35462; D3R cells, DiscoveRx beta-arrestin luminescence, antagonist mode; hits give low values; max response, negative = inhibition, %; hit rate 2.5% among 360,000; AID 652054; in the data active = max response below about -50%; inconclusive = no clear call, values can overlap the other calls; also: % is scaled to controls: 0 for no effect and ±100 for the full control effect
#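 Cells expressing the human receptor were seeded at 1500 cells/well, incubated overnight at 37 degrees C in 5% CO2, then exposed to library compounds with dopamine controls for 90 minutes at 37 degrees C before luminescent detection.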
# * hit, by the source's call; ? = inconclusive; · = no result shown; [ ] = dose if it differs, or a comment. This is a sample that favours compounds with a hit; in the whole collection about 3% have one here. Unless noted, calls follow the shape of the dose curve; as a rule, active = well fitted curve in the direction sought with a large enough effect; inconclusive = small, poorly fitted or top-dose-only effect, or another doubt; inactive = no such curve, though single readings can be large; an effect the other way counts as inactive or inconclusive.
SMILES,Glioma ERSR ind,Nrf2 activator,DRD3 agonist,D3 antag
Cc1ccc2c(Cl)c(C(=O)NCC(c3ccco3)N3CCCC3)sc2c1 (configuration not stated),-2%,-1%,-14,1
O=C1CCC[C@@H]2C[C@@]3(C[C@@H]4CCN1[C@H]24)Nc1cc([N+](=O)[O-])ccc1NC3=NCc1ccccc1,-2%,·,·,·
O=C(CN1Cc2ccccc2OC(c2ccccc2F)C1)NC(c1ccccn1)C(F)(F)F (configuration not stated),-4%,·,·,·
O=C(CC(Cl)(Cl)Cl)N1CCN(/[N+]([O-])=N/Oc2ccc([N+](=O)[O-])cc2[N+](=O)[O-])CC1,-11%,·,·,·
Cc1cccc(N=C2C(=O)Nc3c(Cl)cccc32)c1,1%,16%,-19,-30
CCCCC(F)(F)[C@@]1(O)CC[C@H]2[C@H](CC(=O)[C@@H]2CCCCCCC(=O)O)O1,2%,·,·,·
CN1CCN(c2ccc(-c3cc(NC=O)c4ncc(-c5ccccc5)n4c3)cc2)CC1,-1%,?,-14,-54*
FC(F)(F)c1cccc(N2CCN(Cc3cccnc3)CC2)c1,-2%,0%,-9,-74*
N#CC[C@H](c1ccccc1)N1CCN(Cc2ccccc2)CCC1=O,-7%,0%,34*,-10
Cc1ccc(CSc2nnc(SCC(=O)N/N=C/C=C/c3ccco3)s2)cc1,-10%,16%,5,7
Cc1ccc(S(=O)(=O)N2CCN(C(=O)c3c(C)nn(-c4ccccc4)c3Cl)CC2)cc1,0%,0%,-14,-71*
CCN(CC)C(=O)C1=C(C)N(CCCOC)C(=O)C(CC(=O)NC2CC2)C1 (configuration not stated),-1%,0%,-17,-116*
COc1ccccc1N1CCN(CCc2n[nH]c(=S)n2-c2ccccc2)CC1,2%,0%,-38,-80*
COc1cc([C@@H]2c3cc4c(cc3[C@@H](O[C@@H]3O[C@H]5CO[C@H](C)O[C@H]5[C@H](O)[C@@H]3O)[C@H]3COC(=O)[C@H]23)OCO4)cc(OC)c1OP(=O)(O)O,-3%,·,·,·
OCCNCCCOc1ccc(Cl)cc1Br,-2%,3%,-4,-64*
COc1cccc(N=Cc2ccc(O)cc2O)c1,-4%,-1%,34*,9
CCOc1ccc(OCCOCCN2CCCC2)cc1,-1%,0%,6,6
CCS(=O)(=O)c1nc(S(=O)(=O)c2ccc(Cl)cc2)c(N2CCCC2)s1,-3%,3%,0,4
Cc1ccnc2c(Cl)c(Cl)ccc12,-3%,·,·,·
Cc1cc(Cl)n2c(nc3ccccc32)c1C#N,-14%,-3%,-16,-73*
C=CCc1cc(Cl)ccc1OCCCNC(C)CC (configuration not stated),-6%,6%,-8,?
O=C1C2ON(c3ccccc3)C(c3cccnc3)C2C(=O)N1c1ccc(Cl)c(Cl)c1 (configuration not stated),-4%,-1%,47*,30
COc1ccc(C2CC(=O)Oc3ccc(O)cc32)cc1 (configuration not stated),0%,·,·,·
CC(=O)O[C@]1(C(=O)CO)[C@@H](C)C[C@H]2[C@@H]3CCC4=CC(=O)C=C[C@]4(C)[C@@]3(F)[C@@H](O)C[C@]21C,-3%,·,·,·
Cc1ccc(C)c(N2CCN(C(=O)Cn3c(=O)oc4cc(S(=O)(=O)N5CCCC5)ccc43)CC2)c1,0%,1%,9,-1
SMILES,Glioma ERSR ind,Nrf2 activator,DRD3 agonist,D3 antag
O=C(Nc1ccccc1)C1Cc2c(-c3ccco3)ccnc2O1 (configuration not stated),-3%,5%,0,22
N#CCc1ccc(OCCCN2CCC(C(O)(c3ccccc3)c3ccccc3)CC2)cc1,·,11%,-18,-68*
O=C(c1ccccc1)c1cccn1CC(=O)N1CCc2ccccc2C1,1%,-1%,-14,-54*
CCN(CC)CCOC(=O)CCc1cccc2ccccc12,-5%,-1%,1,-66*
O=C(NC1CCCCC1)N(c1ccccc1)c1nnc(-c2cccc([N+](=O)[O-])c2)s1,2%,3.2µM*,-14,-10
O=C(Nc1ccc(Br)cn1)c1coc(=O)c(Br)c1,-4%,18µM*,1,13
Cc1ccc(NC(=O)c2nnn(CC(=O)Nc3ccc4c(c3)OCO4)c2N)cc1C,2%,1%,-2,-11
Cc1ccccc1OCC(O)CN1CCN(CC(O)COc2ccccc2C)CC1 (configuration not stated),-3%,2%,-18,-57*
CCNc1cc2oc(=O)c(CN3CCOCC3)c(C)c2cc1C,-3%,-2%,-12,-67*
O=C1CCCc2c1[nH]c1ccc(CN3CCCCC3)cc21,-3%,10%,-78,-54*
CC(=O)O[C@@H]1CC2CCC1(C)C2(C)C (some centres not stated),·,·,8,·
Cc1ccccc1C(=O)Oc1c(Sc2ccccc2)c(C)nn1C(C)(C)C,-4%,-1%,-18,·
CC(=O)SCC(CC(=O)c1ccc(C)cc1)C(=O)O (configuration not stated),-2%,·,12,·
CC(C)(C)NC(=O)COC(=O)c1c2c(nc3ccccc13)CCC2,-5%,0%,14,44
CCC(=O)OC(OP(=O)(CCCCc1ccccc1)CC(=O)N1C[C@H](C2CCCCC2)C[C@H]1C(=O)O)C(C)C (some centres not stated),·,·,12,·
Cc1ccc(-c2csc(C(C)(O)c3ccc(F)c(F)c3)n2)cc1C (configuration not stated),-5%,-1%,-9,-69*
c1cnc2cc3c(cc2n1)C1CNCC3C1,-3%,·,-5,·
COc1cccc(N2CCN(CC(=O)C34CC5CC(CC(C5)C3)C4)CC2)c1,-5%,-1%,-1,-4
Cc1ccc(OCCCCN2CCc3ccccc3C2)c(C)c1,2%,0%[9.22 µM],-31,-106*
O=C(Cn1c2[n+](c3ccc(C(F)(F)F)cc31)CCCCC2)Nc1ccccc1,-6%,1%,-33,-51*
O=C(N/N=C/C(Br)=C/c1ccccc1)C1CC1,4%,20µM*,12,4
NCCCC[C@H](NC(=O)[C@H](Cc1c[nH]c2ccccc12)NC(=O)[C@H](CC(=O)O)NC(=O)[C@H](Cc1cnc[nH]1)NC(=O)[C@H](CO)NC(=O)[C@H](Cc1c[nH]c2ccccc12)NC(=O)[C@H](Cc1cnc[nH]1)NC(=O)[C@@H]1CCC(=O)N1)C(=O)N1CCC[C@H]1C(=O)NCC(N)=O,-3%,·,·,·
C#CC(C)OC(=O)Nc1cccc(Cl)c1 (configuration not stated),10%,·,·,·
Cc1ccc2c(c1)nnn2C1CCN(CC(=O)Nc2ccc(F)cc2)CC1,-4%,0%,-34,?
Cc1ccc2[nH]c3c(c2c1)CCCC3=O,2%,7%,0,13
SMILES,Glioma ERSR ind,Nrf2 activator,DRD3 agonist,D3 antag
Cc1ccc(N(C)S(=O)(=O)c2cccc(C(=O)Nc3nc4ccccc4[nH]3)c2)cc1,0%,4%,42*,34
CCN(CC)CCOC(=O)c1ccc(Cl)cc1,-3%,-1%,-9,-83*
CCC(C(=O)NC1CCCC1)N(C(=O)Cn1nnc(-c2ccc(C)o2)n1)c1cccc(OC)c1 (configuration not stated),-5%,-1%,36*,6
Cc1c(C(=O)NCc2ccccc2C(F)(F)F)sc(=O)n1Cc1cccc(C(F)(F)F)c1,-1%,4%,-6,-55*
COc1ccc(-c2cc(-c3ccccc3)no2)cc1,-4%,-1%,35*,20
CC(=O)Oc1c(Cl)cc(Cl)cc1/C=C/c1ccc2ccccc2n1,?,13µM*,39*,39
CC(=O)N1CCC(C(=O)Nc2nnc(C(C)C)s2)CC1,-5%,·,·,·
CCOC(=O)C1(C)/C(=N/Nc2cccc(Cl)c2)C(=O)C(=O)N1c1ccccc1 (configuration not stated),-1%,0%,-7,-75*

# Source: PubChem
